These results are taken from PubChem BioAssay (EPA / NIEHS).

Each structure is given as a SMILES string. Values joined by “and” are separate entries in the source; they are usually repeats but may differ in a detail not shown here. Equal entries are not always repeated. Results filed as inconclusive are left out. Active and inactive are the calls of the source. The calls were made as follows: active = hit-call score of the fitted dose curve at least 0.9, where 1 is the maximum; inconclusive = response in the unintended direction; inactive = score below 0.9.

Chain of Estrogen receptor beta (Homo sapiens) (Q92731 whole entry, looked up, the tested form may be a part): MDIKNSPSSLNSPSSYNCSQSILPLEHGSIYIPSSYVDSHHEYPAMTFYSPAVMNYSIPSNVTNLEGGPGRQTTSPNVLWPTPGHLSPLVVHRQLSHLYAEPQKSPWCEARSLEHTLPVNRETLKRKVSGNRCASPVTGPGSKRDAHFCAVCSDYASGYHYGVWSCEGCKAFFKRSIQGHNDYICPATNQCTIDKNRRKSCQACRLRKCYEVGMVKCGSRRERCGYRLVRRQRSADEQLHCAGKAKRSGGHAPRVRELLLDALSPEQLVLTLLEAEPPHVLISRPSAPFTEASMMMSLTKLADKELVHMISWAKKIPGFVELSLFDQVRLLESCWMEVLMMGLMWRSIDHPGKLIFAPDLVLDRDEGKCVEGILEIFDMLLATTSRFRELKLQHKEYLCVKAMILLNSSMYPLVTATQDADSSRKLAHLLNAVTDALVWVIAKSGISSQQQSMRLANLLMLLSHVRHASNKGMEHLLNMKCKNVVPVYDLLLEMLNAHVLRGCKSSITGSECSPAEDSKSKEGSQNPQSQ
T1 sequence (P03372 whole entry, looked up, the tested form may be a part): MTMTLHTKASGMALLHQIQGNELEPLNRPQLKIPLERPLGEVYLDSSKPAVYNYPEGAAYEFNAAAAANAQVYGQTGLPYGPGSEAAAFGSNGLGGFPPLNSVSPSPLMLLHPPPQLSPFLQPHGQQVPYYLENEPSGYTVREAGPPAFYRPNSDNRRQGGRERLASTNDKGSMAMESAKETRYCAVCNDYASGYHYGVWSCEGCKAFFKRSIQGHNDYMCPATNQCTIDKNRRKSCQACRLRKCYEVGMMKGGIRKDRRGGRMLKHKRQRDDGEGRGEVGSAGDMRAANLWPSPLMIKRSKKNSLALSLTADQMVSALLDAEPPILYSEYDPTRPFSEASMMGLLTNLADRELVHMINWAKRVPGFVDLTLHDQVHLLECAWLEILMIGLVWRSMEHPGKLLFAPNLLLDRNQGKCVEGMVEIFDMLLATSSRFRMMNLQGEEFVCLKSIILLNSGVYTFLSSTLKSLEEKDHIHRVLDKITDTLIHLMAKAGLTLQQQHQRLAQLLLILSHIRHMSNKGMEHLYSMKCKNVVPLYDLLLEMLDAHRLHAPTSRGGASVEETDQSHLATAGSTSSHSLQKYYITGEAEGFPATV
T1 sequence (Q92731 whole entry, looked up, the tested form may be a part): as the sequence (Q92731 whole entry, looked up, the tested form may be a part) above

The first experiment concerns the target T1, Estrogen receptor (Homo sapiens) + Estrogen receptor beta (Homo sapiens) (UniProt P03372+Q92731). Put plainly: OT_ER_ERaERb_0480: Odyssey Thera (OT) 8-hour HEK293T Protein-Complementation Assay for Estrogen Receptor-alpha/-beta Heterodimer (AID 2283352). In short, it runs like this: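 Human HEK293T cells were treated for 8 hours and receptor heterodimerisation was detected through reconstitution of a fluorescent reporter split between ER-alpha and ER-beta ligand-binding domains. Activity was analysed as gain of signal against DMSO.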
As to `N#CN=C(N)N`, the outcome was inactive.
As for `OCc1ccco1`, the result was inactive.
For `O=[N+]([O-])c1ccc(O)c([N+](=O)[O-])c1`, the outcome was inactive.
Regarding `C=C(C)C#N`, the outcome was inactive.
Still for that read-out and setting: for `CC(C#N)CCC#N` (centres undefined) the value was “inactive”; for `C=CC#N`, “inactive”; for `CC1(C)Cc2cccc(O)c2O1`, “inactive”.
For `Cc1ccc2ccccc2c1C`, the outcome was inactive.
As to `CC(C)c1cccc(C(C)C)c1O`, the result was inactive.
Turning to `[O-][Cl+2]([O-])O`, the result was inactive.
With `Cn1sc(Cl)cc1=O`, the result was inactive.

For a further experiment, the target named is Androgen Receptor/SRC-1 Co-activator, AR (gene 367) (UniProt P10275). Briefly: OT_AR_ARSRC1_0960: Odyssey Thera (OT) 16-hour HEK293T Protein-Complementation Assay for Androgen Receptor/SRC-1 Co-activator (AID 2283353).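 Also: actives raise the signal above DMSO so potency reflects increased AR and SRC-1 complex.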 In short, it runs like this: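 Split-Venus PCA, AR/SRC-1 fusions, stable HEK293T; 16 h compound exposure; imaged at 488 and 635 nm; N/C ratio (488 nm channel), min 400 cells/image; positive-direction fit, DMSO baseline.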
Chain of Androgen Receptor/SRC-1 Co-activator, AR (gene 367) (P10275 whole entry, looked up, the tested form may be a part): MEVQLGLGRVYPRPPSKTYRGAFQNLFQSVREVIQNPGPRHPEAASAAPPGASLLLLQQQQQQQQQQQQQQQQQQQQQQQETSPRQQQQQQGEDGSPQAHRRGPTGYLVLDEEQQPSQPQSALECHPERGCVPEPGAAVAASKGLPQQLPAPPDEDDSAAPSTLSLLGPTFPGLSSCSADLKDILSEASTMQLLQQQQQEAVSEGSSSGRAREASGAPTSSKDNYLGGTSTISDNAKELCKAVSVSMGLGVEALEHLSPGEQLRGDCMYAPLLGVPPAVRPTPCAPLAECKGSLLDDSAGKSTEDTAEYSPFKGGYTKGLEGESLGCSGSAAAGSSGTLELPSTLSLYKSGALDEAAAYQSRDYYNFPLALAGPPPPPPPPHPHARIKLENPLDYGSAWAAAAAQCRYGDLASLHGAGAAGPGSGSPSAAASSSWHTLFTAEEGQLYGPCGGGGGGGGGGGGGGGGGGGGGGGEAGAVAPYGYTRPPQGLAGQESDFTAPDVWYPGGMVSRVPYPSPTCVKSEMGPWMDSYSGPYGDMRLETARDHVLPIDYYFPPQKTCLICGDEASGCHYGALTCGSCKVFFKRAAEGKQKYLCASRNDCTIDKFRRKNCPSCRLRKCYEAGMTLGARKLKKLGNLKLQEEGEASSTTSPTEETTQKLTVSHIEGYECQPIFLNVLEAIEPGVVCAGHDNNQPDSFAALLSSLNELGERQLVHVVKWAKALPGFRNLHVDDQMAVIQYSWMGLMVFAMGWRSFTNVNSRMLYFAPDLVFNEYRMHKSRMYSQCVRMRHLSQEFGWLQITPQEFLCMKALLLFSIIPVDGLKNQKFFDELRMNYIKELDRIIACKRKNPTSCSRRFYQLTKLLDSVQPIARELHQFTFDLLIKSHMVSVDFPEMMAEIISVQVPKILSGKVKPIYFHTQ
As for `CCC1(c2ccc(N)cc2)CCC(=O)NC1=O` (centres undefined), the call was inactive.
Consider `COP(=O)(OC)OC`, for which the compound was called inactive.
In the case of `O=[N+]([O-])c1ccc(O)c([N+](=O)[O-])c1`, the call was inactive.
Consider `O=c1[nH]c(=O)[nH]c(=O)[nH]1`, for which the compound was classed as inactive.
Broadly, the AC50 is the concentration giving half of the maximal activity seen. `c1cc[c]([Hg][c]2ccccc2)cc1`: the AC50 is 41.9 µM (active).
Turning to `Cc1ccc2ccccc2c1C`, the result was inactive.
Same read-out and setting: for `CC(C)c1cccc(C(C)C)c1O` the value was “inactive”; for `ClC1(Cl)C2(Cl)C3(Cl)C4(Cl)C(Cl)(Cl)C5(Cl)C3(Cl)C1(Cl)C5(Cl)C24Cl` (centres undefined), “inactive”.

Another experiment shares this target. Put plainly: OT_AR_ARSRC1_0480: Odyssey Thera (OT) 8-hour HEK293T Protein-Complementation Assay for Androgen Receptor/SRC-1 Co-activator (AID 2283354).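 Also: hits raise the complementation signal above DMSO so AC50 marks enhancers.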 The method, boiled down:
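HEK293T cells stably expressing AR and SRC-1 fused to Venus YFP fragments, imaged 8 h after dosing. Complementation fluorescence scored as nuclear/cytoplasmic ratio at 488 nm in at least 400 cells per image; gain fitted versus DMSO.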
As to `C=CCc1ccc(OC)cc1`, the compound was classed as inactive.
Consider `CCC1(c2ccc(N)cc2)CCC(=O)NC1=O` (centres undefined), for which the result was inactive.
For `O=[N+]([O-])c1ccc(O)c([N+](=O)[O-])c1`, the compound was called inactive.
On to `O=c1[nH]c(=O)[nH]c(=O)[nH]1`, for which the compound was called inactive.
Consider `c1cc[c]([Hg][c]2ccccc2)cc1`, for which the half-maximal activity concentration (AC50) was 32.2 µM (active).
For `Cc1ccc2ccccc2c1C`, the compound was classed as inactive.
As for `CC(C)c1cccc(C(C)C)c1O`, the call was inactive.
On to `ClC1(Cl)C2(Cl)C3(Cl)C4(Cl)C(Cl)(Cl)C5(Cl)C3(Cl)C1(Cl)C5(Cl)C24Cl` (centres undefined), for which the compound was called inactive.

In a further experiment the target is T1, Estrogen receptor (Homo sapiens) + Estrogen receptor beta (Homo sapiens). Put plainly: OT_ER_ERaERb_1440: Odyssey Thera (OT) 24-hour HEK293T Protein-Complementation Assay for Estrogen Receptor-alpha/-beta Homodimer (AID 2283356).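 Also: heteromer of ER alpha and ER beta binding domains; hits raise reporter fluorescence and both agonists and antagonists give an increase.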 The method, boiled down:
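24 h exposure; HEK293T PCA cells with ERα/ERβ LBD fragments; signal rise in nuclear or whole-cell fluorescence over vehicle.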
For `N#CN=C(N)N`, the outcome was inactive.
Turning to `OCc1ccco1`, the result was inactive.
On to `O=[N+]([O-])c1ccc(O)c([N+](=O)[O-])c1`, for which the result was inactive.
For the compound `C=C(C)C#N`, the result was inactive.
Consider `c1cc[c]([Hg][c]2ccccc2)cc1`, for which the result was inactive.
Regarding `CC(C#N)CCC#N` (centres undefined), the result was inactive.
With `C=CC#N`, the result was inactive.
`COc1ccc(C=O)cc1OC`: the outcome was inactive.
On to `CC1(C)Cc2cccc(O)c2O1`, for which the result was inactive.
As to `BrCCBr`, the outcome was inactive.
Take `Cc1ccc2ccccc2c1C`: the result was inactive.
On to `CC(C)c1cccc(C(C)C)c1O`, for which the outcome was inactive.
For the compound `[O-][Cl+2]([O-])O`, the outcome was inactive.
With `Cn1sc(Cl)cc1=O`, the outcome was inactive.

A further experiment has as its target Estrogen receptor beta (Homo sapiens) (UniProt Q92731). Put plainly: OT_ER_ERbERb_0480: Odyssey Thera (OT) 8-hour HEK293T Protein-Complementation Assay for Estrogen Receptor-beta/-beta Homodimer (AID 2283357).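 Also: active means signal gain over DMSO baseline.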 In short, it runs like this:
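Fluorescence intensity, nuclear for agonists and nuclear plus cytoplasmic for antagonists, was quantified by laser scanning cytometry versus vehicle after 8 h treatment. The cells were HEK293T stably carrying ER beta LBD fragment-complementation partners.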
Consider `CN(C)N=O`, for which the compound was called inactive.
As to `C=CCc1ccc(OC)cc1`, the result was inactive.
Turning to `N#CN=C(N)N`, the call was inactive.
Take `OCc1ccco1`: the call was inactive.
Consider `CCCCCCCCc1ccc(O)cc1`, for which the AC50 is 12.2 µM (active).
Take `C=C(C)C#N`: the compound was classed as inactive.
As to `O=c1[nH]c(=O)[nH]c(=O)[nH]1`, the compound was classed as inactive.
Consider `Oc1cccc2cccnc12`, for which the result was inactive.
On the same count and under the same terms, next, `O=C(O)C(F)(F)C(F)(F)C(F)(F)C(F)(F)C(F)(F)C(F)(F)F`: “inactive”; `CC(C#N)CCC#N` (centres undefined): “inactive”.
Take `C=CC#N`: the compound was called inactive.
As to `COc1ccc(C=O)cc1OC`, the compound was called inactive.
As for `CC1(C)Cc2cccc(O)c2O1`, the result was inactive.
Regarding `BrCCBr`, the result was inactive.
Regarding `Cc1ccc2ccccc2c1C`, the call was inactive.
For `CC(C)c1cccc(C(C)C)c1O`, the outcome was inactive.
The same measure, in the same setting: for `Cn1sc(Cl)cc1=O` the value was “inactive”.
Regarding `CC(C)(C)CC(C)(C)c1ccc(O)cc1`, the AC50 was 817 nM (active) and 676 nM (active) and 702 nM (active).
